The full list was thinned out, with hits kept by preference.
CHX counter = Cycloheximide Counterscreen for Small Molecule Inhibitors of Shiga Toxin; cell reporter, cycloheximide protein synthesis inhibition counterscreen; max response, %; AID 2314, 2010; actives 12% (n = 300,000); in the data active = max response mostly above about 13%, no sharp cut-off; inactive = mostly below about 14%; also: read at 38.3 µM for the half of the compounds with a filed dose; 0% is about no effect
LmPK inhibitor = qHTS Assay for Inhibitors of Leishmania Mexicana Pyruvate Kinase (LmPK) | Potency, µM (titrated, usually from 57.5 µM), inactives show at the top dose activity change, negative = inhibition, hits mostly inhibitors | Q27686 | actives 0.37% (n = 290,000) | purified LmPK, Kinase-Glo ATP luminescence, 1 h; also: potency is read from the fitted curve at half-maximal effect; % is scaled to controls: 0 for no effect and ±100 for the full control effect
Target sequence (Q27686 whole entry, looked up): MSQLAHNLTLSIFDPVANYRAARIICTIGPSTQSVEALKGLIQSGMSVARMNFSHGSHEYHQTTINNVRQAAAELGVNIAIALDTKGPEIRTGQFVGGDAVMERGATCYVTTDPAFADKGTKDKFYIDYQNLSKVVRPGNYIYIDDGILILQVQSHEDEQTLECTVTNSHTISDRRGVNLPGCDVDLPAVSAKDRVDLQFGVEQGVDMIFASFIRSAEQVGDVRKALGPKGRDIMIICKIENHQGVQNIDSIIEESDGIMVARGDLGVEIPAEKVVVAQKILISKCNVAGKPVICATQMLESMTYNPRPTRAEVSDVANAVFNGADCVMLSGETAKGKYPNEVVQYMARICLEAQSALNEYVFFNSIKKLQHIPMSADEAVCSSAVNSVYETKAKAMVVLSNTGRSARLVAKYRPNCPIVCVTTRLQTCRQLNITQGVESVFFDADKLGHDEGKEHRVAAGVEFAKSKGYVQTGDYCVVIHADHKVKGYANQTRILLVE
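0.1 nM LmPK, 0.5 mM PEP, 0.1 mM ADP; 50 mM imidazole pH 7.2, 7 mM MgCl2, 50 mM KCl; 1 h RT. Kinase-Glo luminescence readout, normalized to no-enzyme (full inhibition) and uninhibited wells.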
TbPYK inhibitor = qHTS of Trypanosoma Brucei Inhibitors; Potency, µM (highest dose often 76.8 µM), for the others: at the highest dose activity, negative = inhibition, usual class: inhibitors; actives 0.12% (n = 410,000); pyruvate kinase (Trypanosoma brucei), Q57TT1; TbPYK enzyme, Kinase-Glo Plus ATP luminescence, 45 min; also: potency is read from the fitted curve at half-maximal effect; % is scaled to controls: 0 for no effect and ±100 for the full control effect; nearly all actives have a fitted effect of over 50% in size
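TbPYK + substrate in 50 mM TEA pH 7.2, 100 mM KCl, 10 mM MgCl2, 0.05% BSA, 0.01% Tween-20; cpd pinned; ADP 130 uM final; 45 min RT; Kinase-Glo Plus 10 min; luminescence endpoint.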
FBPA Giardia inh = qHTS Assay for Inhibitors of Fructose-1,6-bisphosphate Aldolase from Giardia Lamblia; A8B2U2; purified Giardia FBPA; Potency, µM (top dose mostly 59.6 µM), for inactives: at the highest dose activity, negative = inhibition, usual class: inhibitors; actives 0.71% (n = 290,000); AID 2451, 2010; also: potency is read from the fitted curve at half-maximal effect; % is scaled to controls: 0 for no effect and ±100 for the full control effect; nearly all actives have a fitted effect of over 55% in size
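Giardia FBPA (40 nM reagent) was preincubated 10 min at RT with compound (up to 57.5 uM final), then substrate plus GAPDH/TPI/NAD/arsenate coupling system with diaphorase/resazurin was added; resorufin fluorescence (525/598 nm) was read after 20 min.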
RE007 growth inh = qHTS Assay for Inhibitors of the HIV-1 protein Vpr. S. pombe RE007 Vpr strain, BacTiter-Glo ATP luminescence, 24 h. Potency, µM (top dose mostly 92.2 µM), for the others: top-dose activity change, negative = less growth, actives largely listed as inhibitors. actives 0.21% (n = 360,000). AID 651644, 2012; active = well fitted falling curve with a large enough effect; inconclusive = small, poorly fitted or top-dose-only effect; inactive = no such curve, though single readings can be large or run the other way; also: potency is read from the fitted curve at half-maximal effect; % is scaled to controls: 0 for no effect and ±100 for the full control effect; nearly all actives have a fitted effect of over 50% in size
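Fission yeast RE007 carrying one integrated HIV-1 vpr copy, seeded at OD 0.01 in PMG+AL medium with 23 nL pinned compound. Grown 24 h at 30 degrees; viability read by BacTiter-Glo luminescence after 5 min.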
Shiga inhibitor = A qHTS for Small Molecule Inhibitors of Shiga Toxin. Vero cells, Shiga toxin protein synthesis inhibition reporter. inhibition, % at 38.7 µM. actives 9.2% (n = 290,000); in the data active = inhibition mostly above about 28%, no sharp cut-off; inactive = mostly below about 43%; also: 0% is about no effect
* hit, by the source's call; ? = inconclusive; . = no result shown; [ ] = dose if it differs, or a comment. Unless noted, calls follow the shape of the dose curve; as a rule, active = well fitted curve in the direction sought with a large enough effect; inconclusive = small, poorly fitted or top-dose-only effect, or another doubt; inactive = no such curve, though single readings can be large; an effect the other way counts as inactive or inconclusive.

SMILES | CHX counter | LmPK inhibitor | TbPYK inhibitor | FBPA Giardia inh | RE007 growth inh | Shiga inhibitor
CC1Cc2cc(/C(O)=C3/C(=O)C(=O)N(CCN4CCOCC4)C3c3ccc([N+](=O)[O-])cc3)ccc2O1 (stereo not given) | 15* | -2% | 2% | -14% | 3% | 27
NC(=O)c1ccccc1NC(=O)COc1ccc(Cl)cc1 | 29* | -3% | 4% | 2% | 0% | 90*
CC(C)C(=O)Nc1ccc2nc(SCC(=O)N3CCCC3)sc2c1 | . | . | 1% | . | . | .
O=C(CSc1ccc2ccccc2c1)NCCc1ccc(O)c(O)c1 | 17 | -1% | 32µM* | -29% | 14% | 10
CC(C)c1nc2n(n1)C1(CCCCC1)[C@@H]1CCCC[C@@H]1N2 | . | . | 5% | . | . | .
c1csc(-c2cnc3ccccc3n2)c1 | 29* | 15% | 1% | -2% | -7% | 75*
N#CC1=C2SC=C(c3ccc(Br)cc3)N2CCCC1=O | 44* | -7% | 10% | -11% | ? | 118*
CCOc1ccc(CNC(=O)C2CCN(C(=O)N3CC(CC)Oc4ccc(C)cc43)CC2)cc1OC (stereo not given) | . | . | -1% | . | . | .
COc1cc(/C=C/C(=O)C2C(=O)C=C(C)OC2=O)cc(OC)c1O (stereo not given) | -3 | -13% | -29% | ? | -17% | 13
Cc1nc(C)c(/C(O)=C/c2nc3ccccc3oc2=O)s1 | 22* | -2% | -8% | -25% | ? | -3
O=C(NC1CCCCC1)c1ccc([N+](=O)[O-])cc1 | . | . | -6% | . | -13% | .
COC(=O)C1C(=O)c2c([nH]c(C(=O)OC3CCCC3C)c2C)CC1C (stereo not given) | 27* | 3% | 1% | -9% | -1% | 67*
O=C(Nc1ccccc1Cl)c1ccc(-c2ccccn2)s1 | 49* | 5% | 0% | 0% | -19% | 64*
O=C(/C=C(\O)c1ccccc1)C(=O)NNC(=O)c1ccccc1[N+](=O)[O-] | 17* | -3% | 5% | ? | 18% | 71*
O=c1cc(-c2ccccc2)[nH]c2nc3ccccc3n12 | 40* | ? | -9% | -7% | -16% | 64*
COc1cc(Cl)ccc1OCc1cc(C(=O)N2C[C@H]3CC[C@H]2C3)no1 | 55* | -6% | -7% | . | 3% | 108*
Cn1cnc2cc(NC(=O)c3ccco3)ccc21 | 25* | -21% | 0% | -4% | 8% | 79*
Cc1ccc(NC(=O)CC2=NC(=O)C(CC(=O)Nc3ccccc3F)S2)cc1 (stereo not given) | 22* | 2% | 0% | 0% | -12% | 90*
COc1cccc(COCCN2CCN(S(=O)(=O)c3ccccc3)CCC2=O)c1 | -8 | . | . | -1% | . | -12
O=C(Nc1ccc(F)cc1)C1CCCCC1 | 12 | 7% | -3% | -8% | -11% | 34
O=C(/C=C/c1ccc(Br)cc1)NCc1cccs1 | 50* | 2% | 3% | -6% | -5% | 112*
O=C(CN1CCN(C(=O)c2ccccc2)CC1)Nc1ncc(Br)cc1Br | -1 | 0% | -4% | -2% | 3% | 7
Cc1oc(-c2ccccc2Cl)nc1CSc1nc2ncccc2[nH]1 | . | . | -10% | . | . | .
CCC1CCCCN1C(=O)c1ccccc1OC1CCN(S(C)(=O)=O)CC1 (stereo not given) | -2 | 4% | 0% | 1% | -16% | 0
O=C(O)c1cn(CCOc2ccccc2Cl)c2ccccc12 | 38* | -2% | 4% | 16% | 2% | 50*
SMILES | CHX counter | LmPK inhibitor | TbPYK inhibitor | FBPA Giardia inh | RE007 growth inh | Shiga inhibitor
Cc1cc(C)cc(N(CC(=O)NCc2ccccc2Cl)S(=O)(=O)c2c(C)noc2C)c1 | . | . | -5% | . | . | .
Cc1ccc2c(c1)cc1c(=O)[nH]ncn12 | 8 | -2% | 12% | 2% | -23% | 88*
Cc1ccccc1Cn1nnc2c(=O)[nH]c(C3CCCN(C(=O)c4ccc(F)cc4)C3)nc21 (stereo not given) | . | . | -5% | . | . | .
CC(=O)c1oc2ccccc2c1N | 0 | 3% | 0% | 7% | 6% | -2
CC(=O)c1cccc(NC(=O)C2CCN(c3nnc(-n4cccc4)s3)CC2)c1 | . | . | 1% | . | . | .
COc1c(C=O)c(=O)[nH]c2c(OC)cccc12 | . | . | . | -10% | . | .
O=C(O)c1ccccc1CSc1nc2ccccc2o1 | 35* | -19% | -9% | 11% | -14% | 67*
O=C(CSc1ccc(F)cc1)Nc1ccccc1Br | 33* | 6% | -6% | 0% | 22% | 66
CCOC(=O)C1CCN(C(=O)c2cc(COc3ccc(F)cc3F)on2)CC1 | 63* | -4% | -14% | . | 4% | 127*
Cc1ccccc1OCc1nnc(SCC(=O)NCc2ccccc2)n1C | -3 | -1% | -2% | 5% | 2% | -11
Cc1cc(C(=O)COC(=O)[C@H](C)NC(=O)c2ccco2)c(C)n1Cc1ccco1 | 35* | -2% | -20% | -5% | -9% | 59*
Cc1cc(C)c(NC(=O)CSc2nccn2Cc2ccco2)c(C)c1 | . | . | -13% | . | . | .
O=C(O)CCNc1ccc(Cl)cc1 | -2 | 5% | 1% | 1% | 18% | -6
Cc1cc(C)cc(NC(=O)NCC(O)COc2ccc([N+](=O)[O-])cc2)c1 (stereo not given) | 5 | 3% | -7% | -1% | -4% | -3
Cc1cccc(NC(=O)c2ccc(NCCO)c([N+](=O)[O-])c2)n1 | 30* | -2% | -4% | -6% | 4% | 53*
CCC(=O)Nc1ccc(NC(=O)c2ccco2)c(OC)c1 | 30* | -1% | -4% | -4% | 5% | 67*
COc1ccc(-c2cc3ccc(OCC(N)=O)cc3oc2=O)cc1OC | 9 | 6% | 0% | -5% | 1% | 18
COc1ccc(CNC(=O)Cn2nnc(-c3ccc(NC(=O)C4CCCCC4)cc3)n2)cc1 | 21* | 2% | 3% | 4% | -20% | 23
Cc1cccc(CCNC(=O)C2CCN(c3ncnc4c3nc3n4CCCCC3)CC2)c1 | . | . | 0% | . | . | .
C/C(=C\C(=O)c1ccccc1)Nc1ccc(O)cc1 | 89* | 5% | -8% | ? | 32% | 174*
CSCC[C@H](NC(=O)[C@@H](NC(=O)[C@H](CCC(=O)O)NC(=O)[C@H](CCSC)NC(=O)[C@H](CC(N)=O)NC(=O)[C@H](CCC(=O)O)NC(=O)[C@H](CC(N)=O)NC(=O)[C@H](CO)NC(=O)[C@H](C)N)[C@@H](C)O)C(=O)O | 7 | . | . | 1% | . | 37
COc1cc(OC)cc(-c2nnc3n2N=C(c2ccccc2OC)CS3)c1 | -2 | . | . | -21% | . | -7

Assay outcomes from PubChem.
